# Records with an inconclusive call do not appear. Activity calls are given as the source filed them. How the source made its calls: active means hit-call score of the fitted dose curve at least 0.9, where 1 is the maximum; inconclusive means response in the unintended direction; inactive means score below 0.9.
# System: rainbow trout Peroxisome Proliferator-activated Receptor alpha (PPARa), gene 110490141
# Assay: ATG_rtPPARa_EcoTox2: Attagene TRANS-FACTORIAL EcoTox-2 HepG2 Assay for rainbow trout Peroxisome Proliferator-activated Receptor alpha (PPARa)
# Description: ATG_EcoTox2 is a cell-based, multiplexed assay created by modifying the existing Attagene TRANS-FACTORIAL system to include a panel of nuclear receptors from some or all the following species: human (Homo sapiens), african clawed frog (Xenopus laevis), rainbow trout (Oncorhynchus mykiss), japanese medaka (Oryzias latipes), and zebrafish (Danio rerio). The ECOTOX2-FACTORIAL format uses HepG2, a human liver cell line, with measurements taken at 24 hours after chemical dosing in a 24-well plate. ATG_rtPPARa_EcoTox2 is one of 29 assay components calculated in the ATG_EcoTox2 assay. It is designed to make measurements of mRNA induction, a form of inducible reporter, as detected with fluorescence intensity signals by Reverse transcription polymerase chain reaction (RT-PCR) and Capillary electrophoresis technology.The assay endpoint ATG_frPPARa_EcoTox2 was analyzed in the positive analysis fitting direction relative to DMSO as the negative control and baseline of activity. Using a type of inducible reporter, measures of mRNA for gain-of-signal activity can be used to understand the reporter gene at the transcription factor-level as they relate to the gene PPARa. Furthermore, this assay endpoint can be referred to as a primary readout, because this assay has produced multiple assay endpoints where this one serves a reporter gene function. […]
row,Structure (SMILES),AC50
1,O=C(O)C(F)(F)C(F)(F)C(F)(F)C(F)(F)C(F)(F)C(F)(F)C(F)(F)F,54.2 µM (active)
2,O=S(=O)(O)C(F)(F)C(F)(F)C(F)(F)C(F)(F)C(F)(F)C(F)(F)F,30.6 µM (active)

# — PubChem BioAssay AID2284347 (EPA ToxCast)
